The campaign covered roughly 5,500 compounds. About 2,000 (36%) were called active. Another 18% or so got no clear call; they are omitted. No stated cut-off is given here; in the data, active means normalized growth mostly below about 0.91 (no sharp cut-off); inconclusive means no clear call, values can overlap the other calls; inactive means mostly above about 0.92. The list shows a part of the results.
Test: chemical genetic growth profiling, strain panel (AID 1159580);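 further: tested at 20 µM; growth read once vehicle control cultures reached saturation at 30 °C; 1 = growth at the plate median or of vehicle wells; lower values mean less growth of the strain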
Details: growth OD

Measured: normalized growth

Cc1cc(O)c(C)c(O)c1C(=O)O
inactive: S. cerevisiae deletion strains, locus YJR066W, strain TOR1, active compounds read low 0.948 | S. cerevisiae deletion strains, locus YKL009W, strain mrt4, active compounds read low 1.01 | S. cerevisiae deletion strains, locus YKL068W, active compounds read low 0.982 | S. cerevisiae deletion strains, locus YKL085W, strain MDH1 (second series), active compounds read low 0.997 | S. cerevisiae deletion strains, locus YKL085W, strain MDH1, active compounds read low 0.997 | S. cerevisiae deletion strains, locus YKL160W, strain elf1, active compounds read low 1.02 | S. cerevisiae deletion strains, locus YKR001C, strain vps1, active compounds read low 0.971 | S. cerevisiae deletion strains, locus YKR026C, strain gcn3, active compounds read low 0.983 | S. cerevisiae deletion strains, locus YKR091W, strain srl3, active compounds read low 0.99 | S. cerevisiae deletion strains, locus YLL001W, strain dnm1, active compounds read low 1.01 | S. cerevisiae deletion strains, locus YLL026W, active compounds read low 1 | S. cerevisiae deletion strains, locus YLL041C, strain sdh2, active compounds read low 0.999 | S. cerevisiae deletion strains, locus YLR027C, strain aat2, active compounds read low 0.983 | S. cerevisiae deletion strains, locus YLR039C, strain RIC1, active compounds read low 0.982 | S. cerevisiae deletion strains, locus YLR058C, strain SHM2, active compounds read low 1.01 | S. cerevisiae deletion strains, locus YLR102C, strain apc9, active compounds read low 0.987 | S. cerevisiae deletion strains, locus YLR113W, strain HOG1, active compounds read low 0.99 | S. cerevisiae deletion strains, locus YLR221C, strain rsa3, active compounds read low 0.991 | S. cerevisiae deletion strains, locus YLR258W, strain gsy2, active compounds read low 0.994 | S. cerevisiae deletion strains, locus YLR262C, strain YPT6 (second series), active compounds read low 0.944 | S. cerevisiae deletion strains, locus YLR262C, strain YPT6, active compounds read low 0.972 | S. cerevisiae deletion strains, locus YLR268W, strain sec22, active compounds read low 1.01 | S. cerevisiae deletion strains, locus YLR320W, strain mms22, active compounds read low 0.983 | S. cerevisiae deletion strains, locus YLR342W, strain FKS1 (second series), active compounds read low 0.972 | S. cerevisiae deletion strains, locus YLR342W, strain FKS1, active compounds read low 0.977 | S. cerevisiae deletion strains, locus YLR357W, strain rsc2, active compounds read low 0.956 | S. cerevisiae deletion strains, locus YLR370C, strain arc18, active compounds read low 0.988 | S. cerevisiae deletion strains, locus YLR371W, strain rom2, active compounds read low 1 | S. cerevisiae deletion strains, locus YLR384C, strain iki3, active compounds read low 0.998 | S. cerevisiae deletion strains, locus YLR418C, strain cdc73, active compounds read low 0.943 | S. cerevisiae deletion strains, locus YML016C, strain PPZ1, active compounds read low 0.924 | S. cerevisiae deletion strains, locus YML032C, strain rad52, active compounds read low 1.03 | S. cerevisiae deletion strains, locus YML120C, strain ndi1, active compounds read low 0.975 | S. cerevisiae deletion strains, locus YML124C, strain tub3, active compounds read low 0.989 | S. cerevisiae deletion strains, locus YMR058W, strain fet3, active compounds read low 0.974 | S. cerevisiae deletion strains, locus YMR078C, strain ctf18, active compounds read low 0.984 | S. cerevisiae deletion strains, locus YMR125W, strain sto1, active compounds read low 0.982 | S. cerevisiae deletion strains, locus YMR129W, active compounds read low 0.996 | S. cerevisiae deletion strains, locus YMR205C, strain PFK2, active compounds read low 0.977 | S. cerevisiae deletion strains, locus YMR223W, strain ubp8, active compounds read low 0.988 | S. cerevisiae deletion strains, locus YMR231W, strain pep5, active compounds read low 0.985 | S. cerevisiae deletion strains, locus YMR263W, strain SAP30, active compounds read low 1.02 | S. cerevisiae deletion strains, locus YMR307W, strain GAS1, active compounds read low 1.01 | S. cerevisiae deletion strains, locus YNL067W, strain RPL9B, active compounds read low 0.979 | S. cerevisiae deletion strains, locus YNL071W, strain lat1, active compounds read low 0.994 | S. cerevisiae deletion strains, locus YNL153C, strain GIM3, active compounds read low 0.988 | S. cerevisiae deletion strains, locus YNL183C, strain NPR1, active compounds read low 0.972 | S. cerevisiae deletion strains, locus YNL209W, strain ssb2, active compounds read low 0.986 | S. cerevisiae deletion strains, locus YNL233W, strain BNI4, active compounds read low 0.998 | S. cerevisiae deletion strains, locus YNL248C, strain rpa49, active compounds read low 0.996 | S. cerevisiae deletion strains, locus YNL250W, strain rad50, active compounds read low 0.946 | S. cerevisiae deletion strains, locus YNL271C, strain bni1, active compounds read low 0.969 | S. cerevisiae deletion strains, locus YNL298W, strain CLA4, active compounds read low 0.98 | S. cerevisiae deletion strains, locus YNL307C, strain MCK1, active compounds read low 0.98 | S. cerevisiae deletion strains, locus YNL322C, strain KRE1 (second series), active compounds read low 0.965 | S. cerevisiae deletion strains, locus YNL322C, strain KRE1, active compounds read low 1 | S. cerevisiae deletion strains, locus YNR049C, strain mso1, active compounds read low 0.983 | S. cerevisiae deletion strains, locus YNR052C, strain pop2, active compounds read low 0.966 | S. cerevisiae deletion strains, locus YOL012C, strain htz1 0.903 | S. cerevisiae deletion strains, locus YOL147C, strain pex11, active compounds read low 1.01 | S. cerevisiae deletion strains, locus YOR001W, strain rrp6, active compounds read low 1 | S. cerevisiae deletion strains, locus YOR061W, strain CKA2, active compounds read low 1.01 | S. cerevisiae deletion strains, locus YOR069W, strain VPS5, active compounds read low 0.99 | S. cerevisiae deletion strains, locus YOR070C, strain gyp1, active compounds read low 0.989 | S. cerevisiae deletion strains, locus YOR080W, strain dia2, active compounds read low 0.974 | S. cerevisiae deletion strains, locus YOR083W, strain WHI5, active compounds read low 1.03 | S. cerevisiae deletion strains, locus YOR106W, strain vam3, active compounds read low 0.972 | S. cerevisiae deletion strains, locus YOR136W, strain idh2, active compounds read low 0.986 | S. cerevisiae deletion strains, locus YOR144C, strain elg1, active compounds read low 0.986 | S. cerevisiae deletion strains, locus YOR184W, strain ser1, active compounds read low 1.05 | S. cerevisiae deletion strains, locus YOR231W, strain MKK1, active compounds read low 1.03 | S. cerevisiae deletion strains, locus YOR265W, strain rbl2, active compounds read low 1 | S. cerevisiae deletion strains, locus YOR270C, strain vph1, active compounds read low 0.802 | S. cerevisiae deletion strains, locus YOR290C, strain snf2, active compounds read low 0.956 | S. cerevisiae deletion strains, locus YOR316C, strain cot1, active compounds read low 0.977 | S. cerevisiae deletion strains, locus YPL051W, strain arl3, active compounds read low 1.02 | S. cerevisiae deletion strains, locus YPL055C, strain LGE1, active compounds read low 1.01 | S. cerevisiae deletion strains, locus YPL078C, strain atp4, active compounds read low 1 | S. cerevisiae deletion strains, locus YPL106C, strain sse1, active compounds read low 0.926 | S. cerevisiae deletion strains, locus YPL240C, strain hsp82, active compounds read low 1 | S. cerevisiae deletion strains, locus YPL256C, strain CLN2, active compounds read low 1.03 | S. cerevisiae deletion strains, locus YPR119W, strain clb2, active compounds read low 0.997 | S. cerevisiae deletion strains, locus YPR141C, strain kar3, active compounds read low 0.973 | S. cerevisiae deletion strains, locus YPR163C, strain tif3, active compounds read low 0.969 | S. cerevisiae deletion strains, locus YPR167C, strain met16, active compounds read low 0.972 | S. cerevisiae deletion strains, strain wtn01, active compounds read low 1.01 | S. cerevisiae strains, strain wild type, active compounds read low 1

Source: PubChem BioAssay AID1159580 (chemical genetic matrix, 2015)
